Assay results reported in PubChem BioAssay (NCATS).
Results filed as inconclusive are left out. Where a call stands in place of a potency, no number is given. Activity calls are given as the source filed them. The call rests on the fitted dose curve; in most records, active means well fitted inhibition curve with a large enough effect; inconclusive means small, poorly fitted or top-dose-only effect; inactive means flat fitted curve, though single readings scatter. *1 amine or outer side, *2 acyl side, *3 side chain or, on linkers, in order; H or OH if unused. Where a SMILES comes first, the peptide text is derived from it. [ ]: non-standard residue; d: D form. X7 = O=C([C@@H](CC(O)CCl)O[*:1])[*:2]; aIle = CC[C@@H](C)[C@H](N)C(=O)O; NMeV = CN[C@H](C(=O)O)C(C)C; NMeA = CN[C@@H](C)C(=O)O; βAla = NCCC(=O)O

Biological target: Phospholipid hydroperoxide glutathione peroxidase GPX4 (Homo sapiens) (UniProt P36969)
Experiment: Primary qHTS Assay for Inhibitors of Recombinant Selenoprotein Glutathione Peroxidase 4 (GPX4) (AID 1845192); further: nearly all actives have a fitted effect of over 65% in size
Settings: recombinant GPX4, GR-coupled NADPH fluorescence, 15 min; series mostly up to 50 µM
From the text: Assay Provider: Elias S.J. Arner MD PhD.
Department of Medical Biochemistry and Biophysics
Karolinska Institutet, Solna, Stockholm, Sweden
Selenoprotein glutathione peroxidases (GPX), like the ubiquitously expressed GPX1 and the ferroptosis modulator GPX4, enact their antioxidant activities by reducing hydroperoxides using glutathione. […] GPX1 and GPX4 inhibitors have thus shown promise as anti-cancer agents. Existing inhibitors are often promiscuous, or modulate GPX activity only indirectly, so novel direct inhibitors identified through screening against GPX1 and GPX4 could be valuable. Here, we developed optimized glutathione reductase (GR)-coupled GPX assays for the biochemical high-throughput screen (HTS) of almost 12,000 compounds with known mechanisms of action. Initial hits were triaged using a GR counter-screen, assessed for isoform specificity using a separate GPX2 assay, and were assessed for general selenocysteine-targeting activity using a thioredoxin reductase (TXNRD1) assay. With this suite of assays, we identified novel GPX1/GPX2- and GPX4-specific inhibitors and can here present a validated pipeline for future discovery research for selenoprotein-targeting agents.
SEQUENCE No. (e.g., 1, 2, 3, etc.); […] (e.g., Cells, Incubation, Reagent, etc.); VALUE; DESCRIPTION.
1; Reagent 1; 3 uL; 333.33 nM GPx4 enzyme or no enzyme control in 1536-well, black, solid Greiner assay plate.
2; Compound; 25 nL; Kalypsis pin tool (Wako USA) equipped with a 1536-well pin head.
3; Incubation; 30 min; room temperature.
4; Reagent 2; 1 uL; 500 nM GR, 5 mM GSH, 2.5 mM NADPH solution
5; Reagent 3; 1 uL; 2.5 mM CHP in 50% EtOH.
6; Detection; Fluorescence; ViewLux microplate reader, excitation 340 nm and emission 450 nm.
7; Incubation; 15 min; room temperature.
8; Detection; Fluorescence; ViewLux microplate reader, excitation 340 nm and emission 450 nm.
NOTES (numbers refer to Sequence numbers above)
1. 3 µL of 333.33 nM GPX4 and 0.016% BSA in assay buffer (50 mM Tris-HCl, 2 mM EDTA (pH 7.5), 150 mM NaCl) was added to columns 3-48 of 1536-well plates using a BioRAPTR Flying Reagent Dispenser (Let's Go Robotics (LGR), Carlsbad, CA). A no-enzyme control (0.01% BSA in TES assay buffer) was added to columns 1-2.
2. 25 nL, library and DMSO controls were added to each well with a pin tool (Kalypsys).
3. The assay plates were incubated for 30 minutes at room temperature.
4. 1 µL of master mix (500 nM glutathione reductase (GR), 5 mM reduced glutathione (GSH), 2.5 mM NADPH in assay buffer) was added.
5. 1 µL of cumene hydroperoxide (CHP) ([2.5 mM] in 50% EtOH) was then added within 5 minutes to initiate the reaction. Final concentrations were: 200 nM GPX4, 1 mM GSH, 0.5 mM CHP, 0.5 mM NADPH, 100 nM GR, 0.01% BSA.
6. Initial fluorescence readout (t=0) at 340/450 nm was measured using a ViewLux multimodal detector (PerkinElmer, Waltham, MA).
8. Endpoint fluorescence readout (t=15) at 340/450 nm was measured 15 min after room temperature incubation.

Sequence of Phospholipid hydroperoxide glutathione peroxidase GPX4 (Homo sapiens) (P36969 whole entry, looked up): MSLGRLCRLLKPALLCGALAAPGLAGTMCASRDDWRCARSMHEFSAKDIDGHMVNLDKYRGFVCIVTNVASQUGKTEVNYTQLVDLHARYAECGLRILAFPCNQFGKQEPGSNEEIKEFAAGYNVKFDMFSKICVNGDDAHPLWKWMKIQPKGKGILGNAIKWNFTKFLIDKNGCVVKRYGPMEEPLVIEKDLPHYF

SMILES | Potency
CC[C@@H](C)[C@@H]1NC(=O)[C@@H]2CCCN2C(=O)[C@@H](CC(O)CCl)OC(=O)CCNC(=O)[C@H](C)N(C)C(=O)[C@H](C(C)C)N(C)C1=O (stereo not given in full) (cyclo([NMeA][βAla][X7]P[aIle][NMeV])) | inactive
Cc1ccccc1C1=CCN(C)CC1 | inactive
COc1cc2c(cc1O)C1(C)CCC(O)C(C)(C)C1CC2=O (stereo not given) | inactive
Oc1ccc2c(c1)C13CCCC[C@H]1[C@@H](C2)N(CC1CCC1)CC3 | inactive
Cc1cccc(NC(=O)c2ccc(C(F)(F)F)cc2C(=O)O)n1 | inactive
CC1=CC2OC3[C@H](O)C[C@@](C)([C@]34CO4)[C@@]2(CO)[C@H](O)C1=O (stereo not given in full) | inactive
C[C@@H]1[C@H](O)[C@@H](C)/C=C/C=C/CC/C=C/C=C/C=C/C=C/[C@H](O[C@H]2O[C@@H](C)[C@H](O)[C@@H](N)[C@H]2O)C[C@@H]2O[C@](O)(C[C@@H](O)[C@H](O)CC[C@@H](O)C[C@@H](O)C[C@@H](O)CC(=O)O[C@H]1C)C[C@H](O)[C@H]2C(=O)O | inactive
C=CCN1CCC2(C)c3cc(O)ccc3C[C@H]1[C@H]2C | inactive
CC(=O)OC[C@]12C[C@H](OC(=O)CC(C)C)C(C)=C[C@H]1O[C@@H]1[C@H](O)[C@@H](OC(C)=O)[C@@]2(C)[C@@]12CO2 | inactive
C=C1CC[C@H]2[C@@H](/C=C(\C)C(=O)[C@@]3(OC(C)=O)C[C@H](C)[C@H](OC(=O)c4ccccc4)[C@@H]3[C@H]1OC(C)=O)C2(C)C | inactive
COc1ccc(C(C)(C)C)cc1CN[C@H]1C2CCN(CC2)[C@H]1C(c1ccccc1)c1ccccc1 | inactive
CN(C(=O)C(c1ccccc1)c1ccccc1)[C@H](CN1CC[C@H](O)C1)c1ccccc1 | inactive
CN1C(=O)[C@@H](Cc2c[nH]c3ccccc23)N=C(c2ccccc2F)c2ccccc21 | inactive
COc1ccc2c3c4n(c2c1)[C@@H](C=C(C)C)OOC(C)(C)C[C@@H]4N1C(=O)[C@@H]2CCCN2C(=O)[C@]1(O)[C@H]3OCC=C(C)C | inactive
CC(=O)O[C@H]1C[C@@H](C)O[C@H]2O[C@@H]3CC4CC[C@@H]5C(CC[C@]6(C)[C@@H](C7=CC(=O)OC7)CC[C@]56O)[C@@]4(C=O)C[C@H]3O[C@]21O (stereo not given in full) | inactive
O=S(=O)(c1ccccc1F)N1CCOc2c(N3CCNCC3)cccc21 | inactive
O=C(OC[C@H]1O[C@@H](Oc2ccc(O)cc2CO)[C@H](O)[C@@H](O)[C@@H]1O)c1ccccc1 | inactive
COC(=O)C12C(=O)C(C)(O)C(=O)C1(C)C(C)=CC1C34CCC(OC3=O)C(C)(C)C4CCC12C (stereo not given) | inactive
C[C@]12CCC(=O)C=C1CC[C@@H]1[C@@H]2[C@@H](O)C[C@]2(C)C(=O)CC[C@@H]12 | inactive
C[C@@H]1C[C@@H](O)[C@]2(O)O[C@@H]3C[C@@]4(C=O)C(CC[C@@H]5C4CC[C@]4(C)[C@@](O)(C6=CC(=O)OC6)CC[C@]54O)C[C@H]3OC2O1 (stereo not given in full) | inactive

SMILES | Potency
CO/C1=C\C(C)=C\[C@@H](C)[C@@H](O)[C@@H](C)C/C(C)=C/C=C/[C@H](OC)[C@@H]([C@@H](C)[C@@H](O)[C@H](C)[C@@]2(O)C[C@@H](O)[C@H](C)[C@@H](C(C)C)O2)OC1=O | inactive
C[C@@]1(CO)[C@H](O)CC[C@@]2(C)[C@H]1CC[C@H]1C[C@@H]3C[C@@]12CC[C@]3(O)CO | inactive
C=C1C(=O)OC2/C=C(\COO)CC/C=C(\COC(C)=O)CC(OC(=O)C(C)CC)C12 (stereo not given) | inactive
CC(C)OC(=O)c1ccnc2cc(C(OCCN3CCCCC3)c3ccccc3Cl)sc12 (stereo not given) | inactive
C=C1[C@@H](O)[C@]2(O)OC[C@]34C2[C@]2(C)C(C[C@H]3OC(=O)[C@H](O)[C@@]14O)C(C)=CC(=O)[C@H]2O (stereo not given in full) | inactive
C[C@H](Nc1ncnc2nc[nH]c12)c1nc2ccc(F)cc2c(=O)n1-c1ccccc1 | inactive
Cc1sc2c(c1C)C(c1ccc(Cl)cc1)=NC(CC(=O)Nc1ccc(O)cc1)c1nnc(C)n1-2 (stereo not given) | inactive
C/C=C(\C)C(=O)OC1CC2C(CC=C3CC(OC4CC(OC)C(OC5CC(OC)C(OC6CC(OC)C(OC7CC(OC)C(O)C(C)O7)C(C)O6)C(C)O5)C(C)O4)CCC32C)C2(O)CCC(C(C)=O)C12C (stereo not given) | inactive
C[C@@H](CN1CCC2(CC1)C(=O)NCN2c1cccc(F)c1)NC(=O)c1ccc(Br)cc1 | inactive
C=C1[C@@H](C)[C@H]2[C@H](Cc3ccccc3)NC(=O)[C@]23[C@H](OC(C)=O)/C=C/[C@](C)(O)C(=O)[C@@H](C)C/C=C/[C@H]3[C@@H]1O | inactive
CCCCCn1cc(C(=O)C2C(C)(C)C2(C)C)c2ccccc21 | inactive
NCCCCCNC1(c2ccccc2)CCCCC1 | inactive
OCc1nnc2n1-c1ccc(Cl)cc1C(c1ccccc1Cl)=NC2 | inactive
O=C1Nc2ccc3ncsc3c2/C1=C/c1cnc[nH]1 | inactive
CN=C(NS(=O)(=O)c1ccc(Cl)cc1)N1C[C@H](c2ccccc2)C(c2ccc(Cl)cc2)=N1 | inactive
CC(C)[C@H](NC(=O)c1nn(Cc2ccc(F)cc2)c2ccccc12)C(N)=O | inactive
C=CCN1CC[C@]23c4c5ccc(O)c4O[C@H]2[C@@H](O)CC[C@@]3(O)[C@H]1C5 | inactive
CN1CCC2=C(C1)c1ccccc1Cc1ccccc12 | inactive
C=C(C)[C@@]12O[C@@H]1[C@@]1(C)C(=CC2=O)CC[C@@H](OC(C)=O)[C@@H]1C | inactive
CC[C@H]1C[C@@H]2CC[C@@H](O2)[C@@H](C)C(=O)O[C@H](CC)C[C@H]2CC[C@H](O2)[C@H](C)C(=O)O[C@@H](C)C[C@@H]2CC[C@@H](O2)[C@@H](C)C(=O)O[C@H](CC)C[C@H]2CC[C@H](O2)[C@H](C)C(=O)O1 | inactive
